In PubChem BioAssay (EPA / NIEHS):
Results filed as inconclusive are left out. The source made the active and inactive calls. The calls were made as follows, unless noted: active = hit-call score of the fitted dose curve at least 0.9, where 1 is the maximum; inconclusive = response in the unintended direction; inactive = score below 0.9.

Assays:
[1] = target: T1, Thyroid hormone receptor alpha (Rattus norvegicus) + Thyroid hormone receptor beta (Rattus norvegicus) (UniProt P18113+P63059); experiment: TOX21_TR_LUC_GH3_Antagonist_Followup: Tox21 GH3 Thyroid Hormone Receptor Antagonism Luciferase Follow-Up Assay (AID 2283942)
T1 sequence (P63059 whole entry, looked up): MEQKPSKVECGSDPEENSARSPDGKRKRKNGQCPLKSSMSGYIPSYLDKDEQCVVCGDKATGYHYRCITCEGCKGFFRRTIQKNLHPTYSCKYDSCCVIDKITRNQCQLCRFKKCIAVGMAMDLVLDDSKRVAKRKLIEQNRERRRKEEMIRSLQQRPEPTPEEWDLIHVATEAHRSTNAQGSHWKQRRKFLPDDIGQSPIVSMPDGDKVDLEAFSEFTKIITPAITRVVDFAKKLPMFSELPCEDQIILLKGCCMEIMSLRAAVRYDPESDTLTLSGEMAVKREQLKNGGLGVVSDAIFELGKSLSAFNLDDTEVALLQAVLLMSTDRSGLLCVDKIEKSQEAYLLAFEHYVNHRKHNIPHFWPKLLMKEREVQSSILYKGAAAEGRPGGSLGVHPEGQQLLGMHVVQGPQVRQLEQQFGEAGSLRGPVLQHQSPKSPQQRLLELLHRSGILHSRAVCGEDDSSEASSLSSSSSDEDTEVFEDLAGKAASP
T1 sequence (P18113 whole entry, looked up): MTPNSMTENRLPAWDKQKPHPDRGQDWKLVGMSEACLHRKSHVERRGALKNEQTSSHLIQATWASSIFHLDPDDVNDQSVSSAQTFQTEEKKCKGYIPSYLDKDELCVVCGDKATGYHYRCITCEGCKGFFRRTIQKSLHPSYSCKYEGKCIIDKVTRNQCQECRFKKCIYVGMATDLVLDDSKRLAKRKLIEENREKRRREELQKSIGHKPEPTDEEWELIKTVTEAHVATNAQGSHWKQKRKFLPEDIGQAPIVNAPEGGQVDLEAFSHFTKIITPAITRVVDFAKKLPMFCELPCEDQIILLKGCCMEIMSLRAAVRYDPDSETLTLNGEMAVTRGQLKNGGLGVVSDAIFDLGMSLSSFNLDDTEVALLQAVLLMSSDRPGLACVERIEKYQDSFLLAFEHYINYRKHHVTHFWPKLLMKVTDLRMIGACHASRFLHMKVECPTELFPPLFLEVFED
Summary of the method: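 Antagonist mode: GH3 cells seeded 1,500/well, compounds at 15 concentrations (92 uM to 5nM final) plus T3 at 1.0 nM final, 24 h at 37C. Luciferase read with ONE-Glo after 30 min at room temperature.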

[2] = target: T1, Thyroid hormone receptor alpha (Rattus norvegicus) + Thyroid hormone receptor beta (Rattus norvegicus); experiment: TOX21_TR_LUC_GH3_Agonist_Followup: Tox21 GH3 Thyroid Hormone Receptor Agonism Luciferase Follow-Up Assay (AID 2283939)
Summary of the method: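 Rat GH3 cells (1,500/well) in serum-free assay medium, treated with 15-point series, 92 uM to 5 nM final, for 24 h at 37C. Luciferase via ONE-Glo luminescence; gain of signal fitted against DMSO, T3 positive control.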

PGR (gene 5241) [3] = target: PGR (gene 5241) (UniProt P06401); experiment: TOX21_PR_BLA_Followup_Antagonist_ratio: Tox21 HEK293 Progesterone Receptor (PR) Antagonism Beta-lactamase Follow-Up Assay, Ratio (AID 2283934);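 also: PR-UAS-bla HEK293T cells stimulated with 1 nM R5020 agonist for 16 hr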
Chain of PGR (gene 5241) (P06401 whole entry, looked up): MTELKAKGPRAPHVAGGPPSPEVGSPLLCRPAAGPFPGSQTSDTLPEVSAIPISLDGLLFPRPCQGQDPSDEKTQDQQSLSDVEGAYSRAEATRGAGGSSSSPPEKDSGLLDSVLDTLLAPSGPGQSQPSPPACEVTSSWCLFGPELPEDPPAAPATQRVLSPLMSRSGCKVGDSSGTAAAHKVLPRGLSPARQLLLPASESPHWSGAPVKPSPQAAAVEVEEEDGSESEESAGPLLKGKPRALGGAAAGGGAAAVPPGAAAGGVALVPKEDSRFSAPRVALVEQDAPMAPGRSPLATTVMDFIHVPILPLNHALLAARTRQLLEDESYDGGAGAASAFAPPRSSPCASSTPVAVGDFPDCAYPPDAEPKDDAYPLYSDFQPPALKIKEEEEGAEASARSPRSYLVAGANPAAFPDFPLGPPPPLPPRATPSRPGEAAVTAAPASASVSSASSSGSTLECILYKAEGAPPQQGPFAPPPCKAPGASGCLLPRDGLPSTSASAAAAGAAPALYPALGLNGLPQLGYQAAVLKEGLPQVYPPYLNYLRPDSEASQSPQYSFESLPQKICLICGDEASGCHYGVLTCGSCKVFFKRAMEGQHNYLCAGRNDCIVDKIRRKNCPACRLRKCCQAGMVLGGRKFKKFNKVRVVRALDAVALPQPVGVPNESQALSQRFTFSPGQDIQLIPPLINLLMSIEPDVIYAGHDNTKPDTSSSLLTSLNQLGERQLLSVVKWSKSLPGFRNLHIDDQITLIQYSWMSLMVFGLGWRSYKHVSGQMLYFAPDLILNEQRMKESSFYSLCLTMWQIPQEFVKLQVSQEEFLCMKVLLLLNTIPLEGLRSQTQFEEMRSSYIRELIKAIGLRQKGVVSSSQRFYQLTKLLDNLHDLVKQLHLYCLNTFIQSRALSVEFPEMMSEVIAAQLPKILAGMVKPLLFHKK
Summary of the method: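 Antagonist mode used 1 nM R5020 (final) as agonist on a beta-lactamase reporter line in HEK293T cells. Activity was taken from the substrate cleavage ratio after 16 hr exposure.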

[4] = TOX21_PR_BLA_Followup_Agonist_viability: Viability Assessment in the Tox21 HEK293 Progesterone Receptor (PR) Agonism Beta-lactamase Follow-Up Assay (AID 2283935);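 also: signal loss means lower viability so actives are cytotoxic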
Method: TOX21_PR_BLA_Followup is a secondary assay for specificity for the TOX21_PR_BLA_Agonist assay. To differentiate true PR agonists from cytotoxic substances, this follow up assay is multiplexed with a cell viability assay. The compounds were also tested for auto fluorescence that may interfere with the biological target readout resulting in potential false positives and/or negatives. To identify the compounds that stimulate PR signaling, a PR-UAS-bla GripTite cell line i.e. PR-UAS-bla HEK293T (Invitrogen, Carlsbad, CA, USA) containing a beta-lactamase reporter gene under the control of an UAS response element was used to screen Tox21 10K compound library. The cytotoxicity of the Tox21 compound library against the PR-bla cell line was tested in parallel by measuring the cell viability using CellTiter-Glo assay in the same wells. TOX21_PR_BLA_Followup_Agonist_viability is a component of the TOX21_PR_BLA_Followup_Agonist assay. This component measures cell viability using the CellTiter-Glo Luciferase-coupled ATP quantitation.TOX21_PR_BLA_Followup_Agonist_viability used a type of viability reporter where loss-of-signal activity can be used to understand changes in the cell viability. Furthermore, this assay endpoint can be referred to as a secondary readout, because this assay has produced multiple assay endpoints where this one serves a viability function. […]

[5] = TOX21_PR_BLA_Followup_Antagonist_viability: Viability Assessment in the Tox21 HEK293 Progesterone Receptor (PR) Antagonism Beta-lactamase Follow-Up Assay (AID 2283936);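 also: hits lower the luminescence signal meaning cytotoxicity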
Summary of the method: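 PR-UAS-bla HEK293T cells (3,000/well, 2% charcoal-stripped FBS) given compound plus R5020 agonist, 16 h at 37C. CellTiter-Glo added after bla read, 30 min at room temperature; luminescence loss indicates cytotoxicity.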

PGR (gene 5241) [6] = target: PGR (gene 5241) (UniProt P06401); experiment: TOX21_PR_LUC_Followup_Antagonist: Tox21 HEK293 Progesterone Receptor (PR) Antagonism Luciferase Follow-Up Assay (AID 2283938);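 also: curve fitted upward as signal gain over DMSO baseline despite antagonist label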
Summary of the method: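 Cells are grown 5 days in charcoal-stripped-FBS assay medium, plated, left 5 h, then dosed with compound and incubated 16 h. ONE-Glo reagent is added and luminescence read after 30 min.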

[7] = TOX21_PR_LUC_Followup_Antagonist_viability: Viability Assessment in the Tox21 HEK293 Progesterone Receptor (PR) Antagonism Luciferase Follow-Up Assay (AID 2283940)
Summary of the method: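 Cellular ATP, measured with luciferase-coupled CellTiter-Glo, served as the viability endpoint after HEK293-PR-A-luc cells were exposed to test compounds for 16 h at 37C.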

PGR (gene 5241) [8] = target: PGR (gene 5241) (UniProt P06401); experiment: TOX21_PR_BLA_Followup_Agonist_ratio: Tox21 HEK293 Progesterone Receptor (PR) Agonism Beta-lactamase Follow-Up Assay, Ratio (AID 2283933)
Summary of the method: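 Agonist-mode follow-up in HEK293T cells carrying a UAS-driven beta-lactamase reporter, grown in 2% charcoal-stripped serum. Compounds act for 16 hr; activity is the ch2/ch1 cleavage ratio, with same-well CellTiter-Glo viability run in parallel.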

PGR (gene 5241) [9] = target: PGR (gene 5241) (UniProt P06401); experiment: TOX21_PR_LUC_Followup_Agonist: Tox21 HEK293 Progesterone Receptor (PR) Agonism Luciferase Follow-Up Assay (AID 2283937; active = hit-call score of the fitted dose curve at least 0.9, where 1 is the maximum; inactive = score below 0.9)
Summary of the method: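 Agonist mode: reporter cells carrying PR-A and luciferase are treated 16 h with test compounds at 37C. Luciferase induction is measured by luminescence and fitted upward against DMSO.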

[10] = TOX21_PR_LUC_Followup_Agonist_viability: Viability Assessment in the Tox21 HEK293 Progesterone Receptor (PR) Agonism Luciferase Follow-Up Assay (AID 2283941);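 also: loss of signal means cytotoxicity so actives lower viability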
Summary of the method: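 Luminescent ATP quantitation (CellTiter-Glo) serves as the read-out; a drop flags cytotoxic compounds. Cells are HEK293-PR-A-luc grown in 10% charcoal-stripped FBS, plated 3,000/well, and exposed to compound for 16 h.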

SMILES: CSC1=N[C@@](C)(c2ccccc2)C(=O)N1Nc1ccccc1
- outcome [1]: inactive

SMILES: C[N+]1(C)CCCCC1
- outcome [2]: inactive

SMILES: CCOP(=S)(OCC)Oc1ccc([N+](=O)[O-])cc1
- AC50 (PGR (gene 5241) [3]): 3.78 µM (active)
- outcome [4]: inactive
- outcome [5]: inactive
- AC50 (PGR (gene 5241) [6]): 4.86 µM (active)
- outcome [7]: inactive

SMILES: C=C(C)[C@H]1Cc2c(ccc3c2O[C@@H]2COc4cc(OC)c(OC)cc4[C@@H]2C3=O)O1
- AC50 [1]: 5.29 µM (active)

SMILES: CCC(=O)Nc1ccc(Cl)c(Cl)c1
- outcome (PGR (gene 5241) [8]): inactive
- outcome (PGR (gene 5241) [3]): inactive
- outcome [4]: inactive
- outcome [5]: inactive
- outcome (PGR (gene 5241) [9]): inactive
- outcome (PGR (gene 5241) [6]): inactive
- outcome [7]: inactive
- outcome [10]: inactive
